The text below walks through data of PubChem BioAssay (NCATS).

Structures are written as SMILES. Inconclusive results are not listed. Calls of active or inactive are those of the source. Unless noted, calls come from the whole dose curve; as a rule, active = well fitted curve in the direction sought with a large enough effect; inconclusive = small, poorly fitted or top-dose-only effect, or another doubt; inactive = no such curve, though single readings can be large; an effect the other way counts as inactive or inconclusive.

The target of assay [1] is Cytochrome P450 3A4 (Homo sapiens) (UniProt P08684). As to the kind of experiment: qHTS Assay for Inhibitors and Substrates of Cytochrome P450 3A4 (AID 884). For activity change, negative = inhibition: % is set by controls: 0 for no effect and ±100 for the full control effect. Note: nearly all actives have a fitted effect of over 50% in size. Note: potency is the fitted concentration of half-maximal effect. The method in brief: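 20 nM human CYP3A4 with 25 uM Luciferin-PPXE (at KM) in 200 mM KPO4, preincubated 10 min with compound; NADPH regeneration started a 60 min RT reaction. Luciferin detected by luminescence, normalized to 57 uM ketoconazole as full inhibition.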

Assay [2] shares this target. As to the kind of experiment: qHTS Assay for Activators of Cytochrome P450 3A4 (AID 885). Note: nearly all actives have a fitted effect of over 65% in size. Note: potency is the fitted concentration of half-maximal effect. Summed up: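 Steps: enzyme/substrate mix dispensed; compound added, 10 min RT; NADPH regeneration solution added, 60 min RT; luciferin detection buffer stops reaction; 20 min later luminescence measured.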
Assay [3] in a line: Confirmation and Secondary Assay for Modulators of Hemoglobin Beta Chain Splicing at IVS2 654 locus (AID 910).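 Note: HeLa cells stably carrying EGFP split by mutant beta-globin IVS2-654 intron; per-well total GFP intensity by laser scanning cytometry after 2-day treatment; % of control where 0% means no effect.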 Summed up: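 Readout: per-well total peak green fluorescence (488 nm ex, 500–520 nm em) from objects 5–250 µm, reflecting correct splicing of an EGFP-654 reporter. Compounds were applied for 2 days at 37 °C to overnight-plated HeLa EGFP-654 cells; controls were DMSO and 500 nM IVS2-654 PNA.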

A short description of assay [4]: Confirmation and Secondary Assay for Modulators of Hemoglobin Beta Chain Splicing at IVS2 705 locus (AID 930).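 Note: HeLa cells stably expressing the EGFP-705 splicing reporter; % of control where 0% means no effect.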 The method in brief: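 Assay measures total GFP intensity per well in HeLa EGFP-705 cells after 2 days with compound; mis-splicing normally truncates EGFP, so fluorescence indicates corrected splicing.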
Assay [5] can be described thus: qHTS Assay for Lipid Storage Modulators (AID 1519; calls by dose curve; for activity change, negative = inhibition: % is set by controls: 0 for no effect and ±100 for the full control effect). The settings on record: Drosophila S3 cells, BODIPY lipid droplet/cell ratio, laser cytometry, cells loaded with oleic acid; for activity change, negative = inhibition: at 57.5 µM (top of the series). The method in brief:
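Cells seeded at 5,000 per well were treated with compounds over a concentration series and loaded with oleic acid (400 uM, as added). Lipid droplet fluorescence (488 nm excitation, 500-530 nm channel) was read by laser-scanning cytometry and normalized to 20 uM Triacsin C.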
For orientation: Quantitative high-throughput screening tests each substance at several concentrations.

Assay [6] has as its target Ubiquitin carboxyl-terminal hydrolase 1 (Homo sapiens) (UniProt O94782). The assay can be described thus: Inhibitors of USP1/UAF1: Pilot qHTS (AID 504865).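 For activity change, negative = inhibition: rhodamine fluorescence freed from ubiquitin-rhodamine substrate followed over time; top concentration of the series differs between compounds; % is set by controls: 0 for no effect and ±100 for the full control effect.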 Note: nearly all actives have a fitted effect of over 35% in size. Note: potency is the fitted concentration of half-maximal effect. The method in brief:
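Kinetic fluorescence assay: 1nM USP1/UAF1, 15 min compound preincubation, then 150nM Ub-Rho; 480/540 nm.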

In assay [7] the target is Luciferin 4-monooxygenase (Photinus pyralis) (UniProt P08659). As to the kind of experiment: Biochemical firefly luciferase enzyme assay for NPC (AID 624030).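 Note: purified P. pyralis luciferase at 10 nM with luciferin and ATP substrate; 0% = DMSO and -100% = full luciferase inhibition by PTC124 control; nearly all actives have a fitted effect of over 70% in size.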 The method in brief:
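Direct inhibition of firefly luciferase enzyme (10 nM final, 50 mM Tris Acetate) assessed by luminescence within 5 minutes. Percent activity scaled between DMSO and PTC124 positive control, with concentration-effect curves classified by fit quality and response.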

The target in assay [8] is DNA dC->dU-editing enzyme APOBEC-3G (Homo sapiens) (UniProt Q9HC16). As to the kind of experiment: qHTS for inhibitors of Vif-A3G interactions: Validation (AID 588379). Note: 0% is about no effect. Summed up:
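HeLa cells stably expressing Vif and A3G-eYFP, 700 cells/well, incubated overnight at 37 deg C, then exposed to compound overnight at 37 deg C. Inhibition of Vif-mediated degradation read as increased yellow fluorescence (Ex 488/Em 500-530) by laser-scanning cytometry.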

The mark [9] stands for this setting: measured here: cell count channel max response.
Where [10] appears, read: measured here: lipid channel max response.

Sequence of Cytochrome P450 3A4 (Homo sapiens) (P08684 whole entry, looked up): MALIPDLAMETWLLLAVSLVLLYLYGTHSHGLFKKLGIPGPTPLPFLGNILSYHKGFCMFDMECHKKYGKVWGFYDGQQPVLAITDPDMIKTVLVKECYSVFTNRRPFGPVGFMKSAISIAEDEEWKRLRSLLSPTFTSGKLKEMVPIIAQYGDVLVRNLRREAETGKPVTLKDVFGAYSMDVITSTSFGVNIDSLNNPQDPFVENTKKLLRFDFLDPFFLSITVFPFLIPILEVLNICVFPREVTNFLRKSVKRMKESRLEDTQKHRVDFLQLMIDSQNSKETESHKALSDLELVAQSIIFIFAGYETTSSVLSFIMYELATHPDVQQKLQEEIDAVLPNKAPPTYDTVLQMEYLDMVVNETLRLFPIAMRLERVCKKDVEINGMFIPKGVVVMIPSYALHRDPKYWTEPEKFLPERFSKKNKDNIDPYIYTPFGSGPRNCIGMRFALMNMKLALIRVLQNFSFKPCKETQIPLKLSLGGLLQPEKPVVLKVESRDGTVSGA
Sequence of Ubiquitin carboxyl-terminal hydrolase 1 (Homo sapiens) (O94782 whole entry, looked up): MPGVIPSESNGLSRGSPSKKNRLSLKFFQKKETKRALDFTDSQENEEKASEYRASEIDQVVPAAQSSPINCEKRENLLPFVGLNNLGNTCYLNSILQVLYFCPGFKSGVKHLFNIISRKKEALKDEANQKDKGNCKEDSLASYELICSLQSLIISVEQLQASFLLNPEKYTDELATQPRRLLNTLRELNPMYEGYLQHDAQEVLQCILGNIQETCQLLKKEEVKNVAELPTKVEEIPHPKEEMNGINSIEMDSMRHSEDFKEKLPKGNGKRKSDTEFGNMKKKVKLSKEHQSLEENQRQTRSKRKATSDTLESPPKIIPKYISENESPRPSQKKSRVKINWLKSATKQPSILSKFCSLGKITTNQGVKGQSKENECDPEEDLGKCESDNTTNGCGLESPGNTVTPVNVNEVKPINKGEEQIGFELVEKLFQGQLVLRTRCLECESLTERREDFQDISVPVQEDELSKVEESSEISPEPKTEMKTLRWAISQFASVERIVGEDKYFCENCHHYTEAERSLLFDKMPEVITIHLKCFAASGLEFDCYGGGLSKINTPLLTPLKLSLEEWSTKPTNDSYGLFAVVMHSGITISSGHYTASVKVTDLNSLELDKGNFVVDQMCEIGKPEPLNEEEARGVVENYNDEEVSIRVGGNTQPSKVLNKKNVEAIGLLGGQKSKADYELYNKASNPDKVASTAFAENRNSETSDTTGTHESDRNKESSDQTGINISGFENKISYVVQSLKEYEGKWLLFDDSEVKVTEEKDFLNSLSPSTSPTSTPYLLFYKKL
Sequence of DNA dC->dU-editing enzyme APOBEC-3G (Homo sapiens) (Q9HC16 whole entry, looked up): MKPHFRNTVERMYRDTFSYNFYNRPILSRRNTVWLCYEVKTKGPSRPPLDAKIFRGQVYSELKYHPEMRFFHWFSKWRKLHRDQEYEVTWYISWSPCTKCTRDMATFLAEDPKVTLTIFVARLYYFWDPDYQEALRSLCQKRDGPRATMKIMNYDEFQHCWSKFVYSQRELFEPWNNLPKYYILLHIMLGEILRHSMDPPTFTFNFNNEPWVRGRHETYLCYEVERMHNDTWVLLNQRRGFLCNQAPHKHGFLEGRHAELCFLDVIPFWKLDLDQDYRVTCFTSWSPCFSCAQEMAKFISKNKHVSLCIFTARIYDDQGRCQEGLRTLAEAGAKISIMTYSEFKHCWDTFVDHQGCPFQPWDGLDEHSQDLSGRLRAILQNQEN
Sequence of Luciferin 4-monooxygenase (Photinus pyralis) (P08659 whole entry, looked up): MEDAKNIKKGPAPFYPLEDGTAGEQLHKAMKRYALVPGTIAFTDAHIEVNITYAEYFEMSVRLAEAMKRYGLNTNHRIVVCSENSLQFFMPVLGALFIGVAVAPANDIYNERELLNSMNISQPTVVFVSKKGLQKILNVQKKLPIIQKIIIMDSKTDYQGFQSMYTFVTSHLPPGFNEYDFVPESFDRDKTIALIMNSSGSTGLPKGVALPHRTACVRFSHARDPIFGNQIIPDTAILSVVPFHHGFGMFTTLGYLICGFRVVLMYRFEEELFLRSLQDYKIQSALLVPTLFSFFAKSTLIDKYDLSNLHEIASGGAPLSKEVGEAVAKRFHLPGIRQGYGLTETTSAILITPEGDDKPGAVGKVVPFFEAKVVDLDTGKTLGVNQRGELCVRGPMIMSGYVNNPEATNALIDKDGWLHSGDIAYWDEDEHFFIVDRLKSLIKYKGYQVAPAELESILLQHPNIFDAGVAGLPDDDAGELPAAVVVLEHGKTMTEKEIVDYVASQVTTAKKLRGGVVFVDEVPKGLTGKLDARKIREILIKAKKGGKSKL

For the molecule `CC(=O)OC1C=C[C@]2(C)C(CC(OC(C)=O)[C@@]3(C)C4=CC(=O)OC(c5ccoc5)[C@]4(C)CCC23)C1(C)C` (stereo partly specified), the Potency result in assay [1], in assay [3], in assay [4] and in assay [6] was “inactive” in each case. In assay [2], the Potency is 12.6 µM (active). The activity change, negative = inhibition in assay [5] was -0.882% (inactive). In addition, the max response in assay [5] (setting [9]) was -3.66%; in assay [5] (setting [10]), 1.1%.

`O=C(O)C(O)C(O)C(O)C(O)C(=O)O` (stereo unspecified): the Potency result in assay [1], in assay [4], in assay [6] and in assay [7] was “inactive” each time. Further, the activity change, negative = inhibition in assay [5] is 5% (inactive). The results for the max response in assay [5] (setting [9]) and in assay [5] (setting [10]) were 3.45% and 13%, respectively.

With `Nc1ccn([C@@H]2O[C@H](CO)[C@@H](OP(=O)(O)O)[C@H]2O)c(=O)n1`, the Potency result in assay [2] and in assay [6] was “inactive” throughout. The activity change, negative = inhibition in assay [5] was 4.4% (inactive). The max response in assay [5] (setting [9]) turned out to be 7.76%; in assay [5] (setting [10]), 8.34%. Besides, in assay [8], the molecule was called inactive.

On to `O=c1c(-c2ccc(O[C@@H]3O[C@H](CO)[C@@H](O)[C@H](O)[C@H]3O)cc2)coc2cc(O)cc(O)c12`, for which the Potency result in assay [1] and in assay [6] was “inactive” each time. In addition, in assay [5], the activity change, negative = inhibition was 7.95% (inactive). Further, the max response in assay [5] (setting [9]) was -1.95%; in assay [5] (setting [10]), 5.64%. The molecule was called inactive in assay [8].

Consider `O=C1c2ccccc2C(=O)c2c(O)c(O)cc(O)c21`, for which the Potency entry in assay [2], in assay [3] and in assay [4] was “inactive” throughout. Moreover, in assay [5], the activity change, negative = inhibition was 12.2% (inactive). In addition, the max response was -4.21% in assay [5] (setting [9]) and 7.97% in assay [5] (setting [10]). In addition, in assay [6], the Potency is 25.1 µM (active). Also, the outcome in assay [8] was inactive.

As to `Cc1cc(=O)c2c(O)cc(O)c(C)c2o1`, in assay [1], the Potency was 25.1 µM (active). Further, the Potency entry in assay [2], in assay [3], in assay [4] and in assay [6] was “inactive” in each case. Further, the activity change, negative = inhibition in assay [5] was 14% (inactive). The max response in assay [5] (setting [9]) is 5.24%; in assay [5] (setting [10]), 21.1%.

Take `Nc1nc2c(nc(Sc3ccc(Cl)cc3)n2C2OC(CO)C(O)C2O)c(=O)[nH]1` (stereo unspecified): the Potency in assay [1] was 15.8 µM (active). Moreover, the Potency result in assay [2], in assay [3], in assay [4] and in assay [6] was “inactive” in each case. The activity change, negative = inhibition in assay [5] is 5.03% (inactive). Besides, the results for the max response in assay [5] (setting [9]) and in assay [5] (setting [10]) were 14.6% and 19.6%, respectively.
